Bioassay records from PubChem.
IL1B secr inh: qHTS for Inhibitors of Inflammasome Signaling: IL-1-beta AlphaLISA Primary Screen; THP-1 LPS/ATP IL-1B secretion, AlphaLISA, 16 h; hits give low values; activity change, % at 57.5 µM; hit rate 4.7% among 360,000; AID 743279, 2014; in the data active means activity change below about -50%; inconclusive means mostly about -30% to -49%
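Secreted IL-1B measured by AlphaLISA bead assay after 16 h compound exposure of THP-1 cells; compounds (final up to 57.5 uM) added 1 h before LPS (250 ng/mL) and ATP (1.25 mM) stimulation; lower signal means less secretion.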
TDP1 cell CPT: qHTS for Inhibitors of human tyrosyl-DNA phosphodiesterase 1 (TDP1): qHTS in cells in presence of CPT; chicken DT40 Tdp1-/-;hTDP1 cells + 20 nM CPT, ATP luminescence, 48 h; Potency, µM (doses to about 46.2 µM), usual class: inhibitors; hit rate 12% among 420,000; AID 686979, 2013; further: nearly all actives have a fitted effect of over 55% in size
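Chicken DT40 Tdp1-/- cells complemented with human TDP1, 400 cells/well, exposed to compounds plus 20 nM camptothecin for at least 48 h at 37 C; viability read as ATP content by CellTiter-Glo luminescence.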
TDP1 cell noCPT: qHTS for Inhibitors of human tyrosyl-DNA phosphodiesterase 1 (TDP1): qHTS in cells in absence of CPT; DT40 Tdp1-/- hTDP1 cells, no CPT, ATP luminescence, 48 h; Potency, µM (titrated, usually from 46.2 µM), most hits filed as inhibitors; hit rate 15% among 420,000; further: nearly all actives have a fitted effect of over 55% in size
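Growth kinetics read by CellTiter-Glo luminescence after ≥48 hr at 37 °C. Cells: DT40 Tdp1-/- stably carrying human TDP1, 400 per well, compound exposure in the absence of CPT (DMSO vehicle).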
HT1080 IDH1KD tx: qHTS for induction of synthetic lethality in tumor cells producing 2HG: qHTS for the HT-1080-IDH1KD cell line | hit rate 2% among 360,000 | HT-1080 IDH1 knockdown viability, ATP luminescence, 48 h | AID 686971, 2013 | Potency, µM (series often up to 46.1 µM), actives largely listed as cytotoxic
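Using the IDH1-knockdown HT-1080 line run in the same batch and compound series as the NT line, viability after 48 h at 37 °C was determined by CellTiter-Glo luminescence and expressed as % activity.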
HT1080-NT tox: qHTS for induction of synthetic lethality in tumor cells producing 2HG: qHTS for the HT-1080-NT fibrosarcoma cell line | HT-1080-NT fibrosarcoma viability, CellTiter-Glo ATP luminescence, 48 h | Potency, µM (doses to about 46.1 µM), usual class: cytotoxic | hit rate 1.6% among 360,000 | AID 686970, 2013;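 further: NT is the 2HG producing partner of a matched IDH1 knockdown line; nearly all actives have a fitted effect of over 55% in size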
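HT-1080-NT fibrosarcoma cells (2HG-overproducing), 750 cells/well in RPMI with 5% FBS, dosed after 2 h and incubated 48 h at 37C. CellTiter-Glo luminescence normalized to DMSO and no-cell wells; concentration-response curves fitted and classed.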
Large screens that a line does not name were inactive. This is a sample that favours compounds with a hit; in the whole collection about 19% have one here. Unless noted, the call rests on the fitted dose curve; in most records, active means well fitted curve in the direction sought with a large enough effect; inconclusive means small, poorly fitted or top-dose-only effect, or another doubt; inactive means no such curve, though single readings can be large; an effect the other way counts as inactive or inconclusive.

COc1ccc(Cn2c(C)nnc2-c2cnn(C)c2N)cc1	none
COc1ccccc1-n1c(SCC(=O)Nc2cccc(C)c2)nc2c(c1=O)SCC2	TDP1 cell noCPT inconclusive
CC1=C(C(=O)OCc2ccccc2)C(c2ccc(Br)cc2)NC(=O)N1CCCCCC(=O)O (configuration not stated)	none
COC(=O)C1=CN(Cc2ccc(C)cc2)C=C(C(=O)OC)C1c1ccc(F)c(F)c1	TDP1 cell CPT inconclusive, TDP1 cell noCPT 23µM
COc1ccc(N(CC(=O)Nc2ccccc2F)S(=O)(=O)c2ccc(C)c([N+](=O)[O-])c2)cc1	TDP1 cell CPT inconclusive, TDP1 cell noCPT 23.1µM
Cc1ccc(CNC(=O)CSc2nc3n[nH]c(C)c3c(=N)n2-c2ccccc2Cl)cc1	TDP1 cell CPT 18.4µM, TDP1 cell noCPT 23.1µM (no result: IL1B secr inh, HT1080 IDH1KD tx, HT1080-NT tox)
Cc1ccc(NC(=O)CSc2ccccc2NC(=O)c2ccccc2)cc1Cl	IL1B secr inh inconclusive, TDP1 cell CPT 15µM, TDP1 cell noCPT 13µM, HT1080 IDH1KD tx inconclusive
CN(C(=O)c1cccc(NC(=O)Cc2ccc(NC(=O)C3CCN(C(=O)CCc4ccccc4)CC3)cc2)c1)C1CCCCC1	TDP1 cell CPT 21µM, TDP1 cell noCPT 15µM
CC(=O)N1CC(=O)N=C1SCC(=O)Nc1nc(C)c(-c2ccccc2)s1	IL1B secr inh -77, TDP1 cell CPT 2.9µM, TDP1 cell noCPT 3.3µM, HT1080 IDH1KD tx inconclusive, HT1080-NT tox inconclusive
CNC(=O)c1sc(N2N=C3/C(=C\c4ccccc4)CCCC3C2c2ccccc2)nc1C (configuration not stated)	TDP1 cell CPT inconclusive, TDP1 cell noCPT 26µM
COc1ccccc1N1CCN(C(=O)c2ccc3nc(-c4ccco4)c(-c4ccco4)nc3c2)CC1	IL1B secr inh inconclusive, TDP1 cell CPT inconclusive, TDP1 cell noCPT 20.6µM, HT1080 IDH1KD tx inconclusive, HT1080-NT tox inconclusive
CN1CCc2c(OCC(=O)N3CCC(Cc4ccccc4)CC3)cccc2C1=O	IL1B secr inh inconclusive, TDP1 cell CPT 21µM, TDP1 cell noCPT 18µM
Cc1nn(Cc2ccc(Cl)cc2Cl)c(C)c1NC(=O)c1nn(C)cc1Cl	TDP1 cell CPT 8.2µM, TDP1 cell noCPT 9.2µM
CC(=O)NCCNc1nc2cc(-c3ccccc3)sc2c(=O)n1C	TDP1 cell CPT inconclusive, TDP1 cell noCPT inconclusive
CC1(C(=O)NCc2ccco2)Cc2c(-c3ccc(C(N)=O)cc3)ccnc2O1 (configuration not stated)	TDP1 cell CPT 4.1µM, TDP1 cell noCPT 3.7µM, HT1080 IDH1KD tx 2.9µM, HT1080-NT tox 3.3µM
O=C(CN(Cc1ccccc1)S(=O)(=O)c1ccccc1)N/N=C/c1ccccc1[N+](=O)[O-]	IL1B secr inh inconclusive, TDP1 cell CPT inconclusive, TDP1 cell noCPT 20.6µM, HT1080-NT tox inconclusive
CCn1c(=O)c(C(=O)CN2CCc3ccccc32)c(N)n(Cc2ccccc2)c1=O	TDP1 cell CPT inconclusive, TDP1 cell noCPT inconclusive, HT1080 IDH1KD tx inconclusive
CCN(CC(=O)Nc1c(F)cccc1F)C(=O)c1cccc(S(=O)(=O)N(C)c2ccccc2)c1	TDP1 cell CPT 13µM, TDP1 cell noCPT 15µM
CCOc1ccc(N(CC(=O)NCCSCc2ccccc2)S(C)(=O)=O)cc1	TDP1 cell CPT 1.8µM, TDP1 cell noCPT 5.8µM
C=CCN1C(=O)c2ccc(C(=O)N(C)CC(=O)Nc3cccc(F)c3)cc2C1=O	none
CC(=O)c1ccc(Nc2nc(C(N)Cc3ccc(C(F)(F)F)cc3)cs2)cc1 (configuration not stated)	IL1B secr inh inconclusive, TDP1 cell CPT 15µM, TDP1 cell noCPT 16µM, HT1080 IDH1KD tx inconclusive, HT1080-NT tox inconclusive
Cc1c(C(=O)N2CCC2(C)C(=O)O)oc2ccccc12 (configuration not stated)	IL1B secr inh inconclusive, HT1080 IDH1KD tx inconclusive, HT1080-NT tox inconclusive
CC(=O)N1CCN(C(=O)c2cccc(S(=O)(=O)N3CCOCC3)c2)CC1	none
COc1cc2c(cc1OC)CN(Cc1ccc(OC)c(C)c1OC)CC2	TDP1 cell CPT 29.1µM, TDP1 cell noCPT 20.6µM
COc1ccc(CCNC(=S)c2ccccc2)cc1OC	IL1B secr inh inconclusive, TDP1 cell CPT 21µM, TDP1 cell noCPT inconclusive
O=C(CC1N=C2c3ccccc3N=C(SCC(=O)Nc3ccc(F)cc3)N2C1=O)NCc1ccco1 (configuration not stated)	TDP1 cell CPT inconclusive, TDP1 cell noCPT 16µM (no result: IL1B secr inh, HT1080 IDH1KD tx, HT1080-NT tox)
CCC(C)NC(=O)c1sc2nc(C)c(C(=O)Nc3ccc(C)cc3C)c(-c3ccccc3Cl)c2c1N (configuration not stated)	TDP1 cell CPT 15µM, TDP1 cell noCPT inconclusive (no result: IL1B secr inh, HT1080 IDH1KD tx, HT1080-NT tox)
CC(C)Sc1nc(C(F)(F)F)cc(=O)n1-c1ccccc1	none
COc1ccc(C(=O)CSc2cc(C)[nH]c(=O)n2)cc1	none
CCOC(=O)NC(=O)COC(=O)c1ccc(Sc2ncn[nH]2)c([N+](=O)[O-])c1	none
O=C(c1ccco1)N1CCN(Cc2nnc(-c3ccccc3)o2)CC1	none
CCc1cc(=O)oc2cc(C)c3c(-c4ccc(F)cc4)coc3c12	none (no result: IL1B secr inh, HT1080 IDH1KD tx, HT1080-NT tox)
O=c1cc(N2CCc3ccccc3C2)[nH]c(=O)n1C1CCCCC1	TDP1 cell CPT 1.84µM, TDP1 cell noCPT inconclusive
O=C(CN1CCNCC1)NC1CCCCC1	none (no result: IL1B secr inh, HT1080 IDH1KD tx, HT1080-NT tox)
O=C(N/N=C/c1c[nH]c2ccccc12)c1cccs1	none
NC(=O)c1c(NC(=O)C(=O)N2CCOCC2)sc2c1CCC2	none
COc1ccccc1-c1nc(C#N)c(N2CC(C)CC(C)C2)o1 (configuration not stated)	TDP1 cell CPT inconclusive, TDP1 cell noCPT 18µM
COc1ccc(OC2C(=O)N(c3cc(C)ccc3C)C2c2ccc(OC)c(OC)c2)cc1 (configuration not stated)	TDP1 cell CPT inconclusive, TDP1 cell noCPT inconclusive
O=C(OCc1cccc([N+](=O)[O-])c1)c1cccnc1Cl	none
CCSc1nnc(NC(=O)CSc2nc3c(c(=O)n2C)SC(C)C3)s1 (configuration not stated)	TDP1 cell CPT 15µM, TDP1 cell noCPT 11µM
CCOc1cc(C(=O)Nc2ccc(F)cc2)cc(Br)c1OC	TDP1 cell noCPT inconclusive
COc1ccccc1N1CCN(c2ncnc3nc[nH]c23)CC1	TDP1 cell CPT inconclusive, TDP1 cell noCPT inconclusive
CNc1nc(OC)nc(N(C#N)CN2C(=O)c3ccccc3S2(=O)=O)n1	IL1B secr inh -82, TDP1 cell CPT 15µM, TDP1 cell noCPT 16µM, HT1080 IDH1KD tx inconclusive
CN(C)c1nc(N)nc(CSc2nnnn2-c2ccc(Cl)cc2)n1	TDP1 cell CPT inconclusive, TDP1 cell noCPT inconclusive, HT1080 IDH1KD tx 23.1µM, HT1080-NT tox inconclusive
NC(=O)c1ncn([C@@H]2O[C@H](CNCc3c(OCc4ccccc4F)ccc4ccccc34)[C@@H](O)[C@H]2O)n1	none
